In the library only some 4% were active in any assay of this set; here they are far more common.
NALP3 yeast inh = NALP3 inflammasome inhibitors in reconstituted yeast, primary screen, luminescence, uHTS; inhibition, % at 10 µM; Yeast reconstituted NLRP3/ASC/caspase-1, beta-gal luminescence, 24 h; 330,000 tested, 0.39% active;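 active means inhibition of 50% or more; inactive means inhibition below 50%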;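 further: plate controls were induced DMSO wells for no effect and uninduced yeast grown without galactose for full effect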
NALP1 yeast inh = NALP1 inflammasome inhibitors in reconstituted yeast, colorimetric, S. cerevisiae, triplicate retest; S. cerevisiae NALP1/ASC/caspase-1 growth, X-gal OD620, 72 h; inhibition, % at 10 µM; 280,000 tested, 0.61% active; in the data active means inhibition mostly above about 24%, no sharp cut-off; inactive means mostly below about 32%
TIM10 inh = growth inhibitors of isogenic TIM10 control yeast, primary screen, counter-screen for tim10-1 yeast inhibitor project, luminescence, uHTS; AID 463195, 2010; S. cerevisiae TIM10 strain growth, BacTiter-Glo luminescence, 24 h; inhibition, % at 10 µM; 330,000 tested, 1.4% active;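 active means inhibition of 40% or more at the single tested concentration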;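 further: wild-type TIM10 isogenic control strain grown at permissive 25 °C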
tim10-1 inh = growth inhibitors of tim10-1 mutant yeast, primary screen, luminescence, uHTS | inhibition, % at 20 µM | S. cerevisiae tim10-1 ts strain growth, BacTiter-Glo, 24 h | 330,000 tested, 2.2% active;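 active means inhibition of at least 40%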;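 further: mutant grown at 25 °C; 0% = DMSO wells with yeast and 100% = wells holding no yeast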
tim23-1 inh = growth inhibitors of tim23-1 mutant yeast, primary screen, luminescence, uHTS; S. cerevisiae tim23-1 growth, BacTiter-Glo luminescence, 24 h; 330,000 tested, 1.3% active; inhibition, % at 20 µM;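 active means growth inhibition of the mutant yeast at or above 50%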;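 further: temperature-sensitive mutant grown at 25 °C; plate controls were DMSO-treated mutant yeast for no effect and medium wells lacking yeast for full effect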
tim10-1 confirm = growth inhibitors of tim10-1 mutant yeast, confirmation, single concentration, luminescence, S. cerevisiae; 7,400 tested, 56% active; AID 463213, 2010; shares compounds with tim10-1 inh; S. cerevisiae tim10-1 ts strain growth, BacTiter-Glo, 24 h; inhibition, % at 20 µM;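 active means inhibition of yeast growth at or above a set limit in either of two repeat tests at 20 µM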;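 further: tim10-1 mutant grown at permissive 25 °C to find synthetic lethal compounds; 0% = DMSO yeast wells and 100% = medium wells without yeast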
Active calls of the source: *; nt = not tested or not shown.

SMILES | NALP3 yeast inh | NALP1 yeast inh | TIM10 inh | tim10-1 inh | tim23-1 inh | tim10-1 confirm
CCOC(=O)N1c2ccccc2Sc2ccccc21 | 21.1 | -16.3 | -8.6 | 2.7 | -37.3 | nt
CCCCCc1nnc(NC(=O)C2COc3ccccc3O2)s1 (stereo not given) | 39.9 | -2.2 | 20.6 | 45.7* | 49.8 | 40.2*
COc1ccc(NC(=O)c2ccc(Br)c(S(=O)(=O)N3CCOCC3)c2)cc1 | 25.9 | 0.0 | -5.8 | 19.8 | 15.3 | nt
COc1ccc(C2CC(c3cccs3)=NN2C(=O)CCl)cc1OC (stereo not given) | 29.8 | -1.2 | 14.8 | -8.4 | 33.8 | nt
O=C(Cn1c(S(=O)(=O)Cc2ccccc2)nc2ccccc21)N1CCCCC1 | 12.5 | -37.1 | 3.7 | 20.7 | 5.4 | nt
CC[C@@H]1CCCCc2ccccc2[C@H](C(=O)C[C@H](O)CC(C)=O)OC1=O | 5.0 | nt | -6.7 | 3.8 | 11.9 | nt
CCOc1ccccc1N1CCN(C(=O)Nc2ccc(F)c(Cl)c2)CC1 | 30.1 | 42.9 | 37.0 | 47.9* | 47.5 | 40.0*
CN(C)C(CNC(=O)CCc1nc2sc3c(c2c(=O)[nH]1)CCCC3)c1ccccc1 (stereo not given) | 6.7 | nt | -6.4 | -22.5 | -13.9 | nt
Cc1cc(C)c(/C=C(\C#N)C(N)=S)c(C)c1 | 12.1 | 7.8 | 27.3 | 40.7* | 45.5 | 23.4
COC1=C(Nc2ccc(OC)cc2)C(=O)c2ccccc2C1=O | 20.4 | 41.7 | 1.0 | 40.0* | 39.8 | 19.4
COc1ccc(-n2c(=S)[nH]c3ccccc32)cc1 | 25.6 | 5.1 | 27.9 | 41.6* | 26.3 | 15.2
CCc1nnc2n1N=C(c1ccc(-c3cc(Cl)ccc3Cl)o1)CS2 | 6.3 | 4.4 | -0.9 | 29.1 | -9.2 | nt
O=C(c1ccoc1)N1CCC2(CC1)Oc1ccc(Cl)cc1C(=O)C21CC(c2ccc(Cl)cc2)=NO1 (stereo not given) | 15.7 | 1.7 | 27.4 | 53.5* | 30.0 | 41.1*
CCOc1ccccc1CNC(=O)c1ccc2nc(N3CCOCC3)sc2c1 | 18.2 | 13.1 | -11.2 | 18.4 | 19.2 | nt
Cc1ccc(/C(C#N)=C\c2ccc(N3CCOCC3)o2)cc1 | 41.6 | 40.2 | 14.2 | 36.1 | 41.6 | nt
CCc1cc2ccc(OC)cc2nc1SCC(=O)NNC(=O)c1ccco1 | 12.1 | -9.5 | 25.8 | 42.7* | 49.4 | 23.7
Oc1ccc(-c2csc(-c3c[nH]c4ccccc34)n2)c(O)c1 | 21.9 | 10.1 | -15.1 | -21.5 | 35.5 | nt
O=C(c1ccc2ncsc2c1)N1CCN(c2cccc(C(F)(F)F)c2)CC1 | -37.3 | nt | 38.4 | 57.6* | 49.8 | 39.5*
C/C(=N\NC(=O)COc1ccc(C(C)(C)C)cc1)c1ccc2c(c1)OCCO2 | 3.1 | 12.7 | 16.0 | 40.8* | 24.6 | 20.1
COC(=O)c1ccc(Nc2cc(C)nc(-c3ccccc3O)n2)cc1 | 4.3 | -0.5 | 1.9 | 18.5 | 3.9 | nt
COC(CNC(=O)c1cnn2c(C)c(Cc3ccccc3)c(C)nc12)OC | 7.6 | -1.9 | -1.9 | 40.3* | 26.2 | 23.5
COc1cccc(CNC(=S)Nc2cc(OC)ccc2OC)c1 | -34.0 | -2.6 | 11.3 | 45.0* | 13.6 | 25.4
CCn1c(C)cc(O)c(C(=O)Nc2cccc(Cl)c2)c1=O | 5.4 | 4.1 | -3.4 | 44.9* | 15.1 | 6.7
Cc1ccc(-c2noc(CN(C)C(=O)c3ccc(Br)o3)n2)cc1 | 30.4 | nt | -26.2 | -19.0 | 5.9 | nt
CCc1cccc2sc(N(CCCN3CCOCC3)C(=O)CS(=O)(=O)c3ccccc3)nc12 | 11.8 | nt | 21.0 | 21.2 | 30.3 | nt
SMILES | NALP3 yeast inh | NALP1 yeast inh | TIM10 inh | tim10-1 inh | tim23-1 inh | tim10-1 confirm
Cc1nn(-c2ccccc2)c2c1C(O)n1c(nc3ccccc31)S2 (stereo not given) | 14.0 | 29.2 | 25.2 | 41.4* | 37.6 | -4.6
O=C1C2C3CCCC3=C3CCCC3C2C(=O)N1c1ccc(Cl)cc1 (stereo not given) | -3.8 | 9.7 | 16.5 | 42.1* | 38.8 | 30.6*
CCCC/C(O)=C1\C(=O)CC(C)(C)CC1=Nc1ccccc1OC | -36.4 | 10.4 | 26.2 | 41.2* | 30.9 | 25.5
COc1ccc(Cn2cccc(NC(=O)Nc3cccc(OC)c3)c2=O)cc1 | 10.3 | nt | 2.7 | -9.2 | 30.1 | nt
O=C(CSc1nnc(SCc2ccccc2)s1)NNC(=S)Nc1ccccc1 | 14.5 | 5.7 | 38.0 | 45.5* | 33.2 | 27.7
COC(=O)CSc1nc2ccccc2o1 | 13.2 | 6.1 | -2.7 | -13.4 | 17.9 | nt
COc1ccc(-c2cc(C(=O)Nc3ccccc3N3CCOCC3)c3ccccc3n2)cc1OC | -1.2 | -13.1 | 30.4 | 42.0* | 14.2 | 25.4
COC(=O)c1c(C)[nH]c(C(=O)CSc2ccc(Cl)cc2)c1C | 25.4 | 3.1 | 2.2 | 12.4 | 15.9 | nt
O=C(N/N=C1\CCCc2ccccc21)c1ccc([N+](=O)[O-])cc1 | -6.0 | -64.2 | 21.9 | 46.1* | 24.6 | 25.7
COc1ccc2sc(N3C(=O)C4CC=C(C)CC4C3=O)nc2c1 (stereo not given) | 8.5 | 43.6 | 6.7 | 19.4 | 11.4 | nt
Cc1ccc([N+](=O)[O-])c(OCCN2C(=O)NC(C)(C)C2=O)c1 | 8.2 | 8.7 | 4.8 | -2.9 | -7.2 | nt
Cc1ccc(SCCNS(=O)(=O)c2ccc(F)cc2)cc1 | 21.4 | nt | -12.5 | 40.8* | 35.9 | 15.4
CN1C(=O)/C(=C/c2cccc(Cl)c2)Sc2ccc(C(=O)N3CCCC3)cc21 | 14.2 | -1.3 | 10.1 | 51.9* | 32.8 | 9.8
COc1ccc(-c2nnc3sc(-c4ccco4)nn23)cc1OC | 13.7 | 7.5 | -19.1 | -2.0 | -23.9 | nt
N#Cc1ccccc1OCC(=O)N1CCN(S(=O)(=O)c2ccc(Cl)cc2)CC1 | 14.0 | nt | -13.0 | 4.4 | 24.1 | nt
N/C(=N\OC(=O)c1ccc(Cl)c(Cl)c1)c1ccccn1 | 25.2 | 26.8 | 20.3 | 20.3 | 14.5 | nt
Cc1oc2ccc(O)cc2c1C(=O)c1ccc([N+](=O)[O-])cc1 | 22.5 | 34.4 | 28.3 | 44.9* | 45.1 | 26.7
CC1(C)CC(=O)c2cnc(N3CCN(c4ccccc4)CC3)nc2C1 | -8.9 | 20.5 | 9.7 | 27.7 | 30.9 | nt
Cc1ccc(C)c(N2CCN(C(=O)c3ccc4c(c3)c(C)c(C)n4C)CC2)c1 | 7.9 | 7.6 | 26.8 | 43.4* | 35.6 | 17.8
CSc1nc2c(c(-c3ccccc3)c1C#N)CCC2 | 21.4 | nt | 3.8 | 47.8* | 31.3 | 32.5*
